According to PubChem BioAssay (NCI):
Values joined by “and” are separate entries in the source; they are usually repeats but may differ in a detail not shown here. Equal entries are not always repeated. About 83,000 compounds went through this panel and 20% of them were active in at least one assay; those are over-represented in the sample as a whole.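 Activity criterion: percent growth below 10, measured after cells in 96-well plates were exposed to a single compound concentration for 48 hours.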 A number with no mark means an inactive call. Active and inactive are the calls of the source.

System: M14 melanoma
Assay: NCI-60 one-dose screen, 48 h (100 = growth as untreated, 0 = no growth, -100 = all killed)
Details: 10 µM unless noted
Procedure: Growth inhibition of the M14 human tumor cell line is measured as a screen for anti-cancer activity. Cells are grown in 96 well plates and exposed to the test compound for 48 hours. Compounds are tested at a single concentration, which is 10^-5 M for most compounds. The reported endpoint is percent growth (GI% or GIPRCNT), where numbers from 0 - 100% represent growth inhibition, and numbers from -100% - 0 represent cell death. For example, a value of 40 represents 60% growth inhibition. A value of 0 means no net growth occurred over the course of the experiment. A value of -40 indicates 40% of cells at the beginning of the experiment died by the end of the experiment. A value of -100 means all cells are dead at the end of the experiment.
NCI-60 Human Tumor Cell Lines Screen was performed using the standard one-dose NCI protocol, which is described in more detail at https://dtp.cancer.gov/discovery_development/nci-60/default.htm.
Compounds with GIPRCNT values below 10 were considered active. Activity score was based on GIPRCNT using the following formula: […]
Score is 0 for GIPRCNT values of 100 or above, 50 for GIPRCNT values of 0, and 100 for GIPRCNT values of -100.

Compound | growth
CC1=C(C)C(=O)O[C@@H]([C@](C)(O)[C@]2(O)CC[C@@]3(O)[C@@H]4C[C@H]5O[C@]56CC=CC(=O)[C@]6(C)[C@H]4CC[C@]23C)C1 | 11.3%
O=[N+]([O-])c1cc(Cl)c(Cl)cc1Cl | 102% and 114%
CC12CCC3C(CCC4CC(O)CCC43C)C1CCC2=O (stereo not given) | 98.8%
Nc1cccnc1 | 113%
COC(=O)C1=CO[C@@H](C)[C@@H]2CN3CCc4c([nH]c5cc(OC)ccc45)[C@@H]3C[C@H]12 | 103%
CCCCCCCCCCCCCCCC[N+](C)(C)Cc1ccccc1 | -45.6% (active) and -88.7% (active)
O=C(Cc1ccccc1)c1ccccc1 | 107%
CCCCCCCCCCCCCCCCCCn1cc[n+](C)c1 | -62.4% (active) and -49.9% (active)
N#CC(N)c1ccccc1 (stereo not given) | 99.8%
Cc1cc[c-]cc1.Fc1c[c-]c(-c2ccccn2)c(F)c1.N#CCC[PH+](CCC#N)c1ccccc1.[Pt+2] | 21.9%
C[C@]12CC[C@H]3[C@@H](CC=C4c5nc(-c6ccc(Br)cc6)sc5CC[C@@]43C)[C@@H]1CC[C@@H]2O | 90.5%
OCCN=Cc1c[nH]c2ccccc12 | 97.3%
O=C(O)c1ccc(=O)[nH]c1 | 102% and 95.8%
C=CC[PH+](c1ccccc1)c1ccccc1.C=CC[PH+](c1ccccc1)c1ccccc1.[Pt+2].[S-]c1nc2ccccc2[nH]1.[S-]c1nc2ccccc2[nH]1 | -18.6% (active)
O=C(O)c1ccccc1N(CCO)CCCl | 96%
O=C(Cc1ccccc1)NC(O)C(Cl)(Cl)Cl (stereo not given) | 101%
CN(C)C(=S)SSC(=S)N(C)C | 93% and 100%
CCC(=O)C(CC(C)N1CCCCCC1)(c1ccccc1)c1ccccc1 (stereo not given) | 98.1%
C[C@]12CC[C@@H](OC(=O)N(CCCl)N=O)C[C@@H]1CC[C@@H]1[C@@H]2CC[C@]2(C)C(=O)CC[C@@H]12 | 72.5%
CCCC(C)SP(=S)(SC(C)CCC)SC(C)CCC (stereo not given) | 94.4%

Compound | growth
COCC1OC2OC3C(COC)OC(OC4C(COC)OC(OC5C(COC)OC(OC6C(COC)OC(OC7C(COC)OC(OC8C(COC)OC(OC1C(O)C2O)C(O)C8O)C(O)C7O)C(O)C6O)C(O)C5O)C(O)C4O)C(O)C3O (stereo not given) (tested in a mixture with another compound) | 105%
C/C=C(/C)C(=O)O[C@H]1CC[C@@]2(C)[C@@H]3CC[C@H]4[C@]5(O)C[C@H](O)[C@@]6(O)[C@@H](CN7C[C@@H](C)CC[C@H]7[C@@]6(C)O)[C@]5(O)C[C@@]42O[C@@]13O | 102%
O=NN(c1ccccc1)c1ccccc1 | 106%
COC(=O)C1=CCCN(C)C1 | 98% and 100%
Oc1ccccc1C=NCCN=Cc1ccccc1O.[Fe] | 93.9%
Nc1nc(=S)nc(N)[nH]1 | 89.5%
O=[N+]([O-])c1ccc(CI)cc1 | 71.6%
C[C@]12CC[C@H]3[C@@H](C[C@@H]4SC(Nc5ccccc5)=N[C@@]45C/C(=N/O)CC[C@]35C)[C@@H]1CCC2=O | 68.5%
CC(=O)OC1CC2(O)C(CCC3(C)C(c4ccc(=O)oc4)CCC32O)C2(C)CCC(OC3OC(CO)C(O)C(O)C3O)C=C12 (stereo not given) | -78% (active)
COc1ccc(N)cc1N | 111%
CCCCS(=O)(=O)Cl | 99.1%
C#Cc1cccc(Nc2nc(Cl)nc3cc(NC(=O)CF)ccc23)c1 | 48.3%
C[C@]12CCc3sc(Nc4ccc(F)cc4)nc3C1=CC[C@@H]1[C@@H]2CC[C@]2(C)C(=O)CC[C@@H]12 | 90%
CC1(C)N=C(N)N=C(N)N1c1ccc(CCC(=O)Nc2ccc(S(=O)(=O)F)cc2)cc1 | 35.9%
C=CCOC(=O)C(Br)CC (stereo not given) | 109%
c1ccc2c(c1)O[As](O[As]1Oc3ccccc3O1)O2 | 52.2%
COC(=O)[C@@H](C)C[C@H](Cc1ccccc1)NC(=O)c1cccc([C@@H](C[C@H](C(C)C)N(C)C(=O)[C@@H](NC(=O)[C@H]2CCCCN2C)C2CC2)OC(C)=O)n1 | 1.47% (active)
Cc1cc(N(CCCl)CCCl)ccc1/C=N\NC(=O)c1cccnc1 | 96% and 92.1%
O=[N+]([O-])c1cc(Br)c(O)c(Br)c1 | 111%
O=C=Nc1ccc(Br)cc1 | 100%
